# Assay outcomes deposited in PubChem BioAssay by National Center for Advancing Translational Sciences (NCATS).
# HT1080NT lethal: kills 2HG-producing HT-1080-NT fibrosarcoma cells; HT-1080-NT fibrosarcoma viability, CellTiter-Glo ATP luminescence, 48 h; Potency, µM (top dose mostly 46.1 µM), for the others: at the top dose activity, negative = less viability, usual class: cytotoxic; 360,000 tested, 1.6% active; AID 686970;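 note: NT is the 2HG producing partner of a matched IDH1 knockdown line; 0% = DMSO-treated cells and -100% = media-only wells without cells; nearly all actives have a fitted effect of over 55% in size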
#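 HT-1080-NT fibrosarcoma cells (2HG-overproducing), 750 cells/well in RPMI with 5% FBS, dosed after 2 h and incubated 48 h at 37C. CellTiter-Glo luminescence normalized to DMSO and no-cell wells; concentration-response curves fitted and classed.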
# DT40 TDP1 CPT: growth inhibition of DT40 Tdp1-/-;hTDP1 cells with camptothecin (screen for TDP1 inhibitors) | chicken DT40 Tdp1-/-;hTDP1 cells + 20 nM CPT, ATP luminescence, 48 h | Potency, µM (series often up to 46.2 µM), inactives show at the top dose activity change, negative = growth inhibition, most hits filed as inhibitors | 420,000 tested, 12% active | AID 686979; note: nearly all actives have a fitted effect of over 55% in size
#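 Chicken DT40 Tdp1-/- cells complemented with human TDP1, 400 cells/well, exposed to compounds plus 20 nM camptothecin for at least 48 h at 37 C; viability read as ATP content by CellTiter-Glo luminescence.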
# KB-3-1 cytotox: kills parental KB-3-1 adenocarcinoma cells | KB-3-1 viability, CellTiter-Glo ATP luminescence, 72 h | Potency, µM (doses to about 46.1 µM), hits mostly cytotoxic | 400,000 tested, 1.4% active | AID 1347075; note: nearly all actives have a fitted effect of over 60% in size
#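 Cells are dispensed, compounds pinned in, plates held at 37 °C for 72 h, then CellTiter-Glo is added and luminescence read after 10 minutes. Cell line: parental KB-3-1 in phenol-red-free DMEM, 10% FBS.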
# HT1080 IDH1KD tx: toxicity to HT-1080 IDH1 knockdown cells (counter line) | HT-1080 IDH1 knockdown viability, ATP luminescence, 48 h | AID 686971 | 360,000 tested, 2% active | Potency, µM (titrated, usually from 46.1 µM), without a hit: at the top dose activity, negative = toxicity, hits mostly cytotoxic;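 note: 0% = DMSO wells and -100% = cell-free medium wells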
#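 Luminescent ATP read-out (CellTiter-Glo, 10 min at room temperature) after 48 h compound exposure at 37 °C gave viability of IDH1-knockdown HT-1080 cells. Activity was normalised to DMSO and cell-free wells, then fitted as concentration-response curves.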
# KB-V1 cytotox: KB-V1 MDR subline cytotoxicity; Potency, µM (series often up to 46.1 µM), usual class: cytotoxic; KB-V1 MDR cells viability, CellTiter-Glo, 72 h; 400,000 tested, 3.4% active; note: nearly all actives have a fitted effect of over 60% in size
#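 Compound-treated KB-V1 multidrug-resistant cells, 72 h, 37 degrees C; viability by CellTiter-Glo. Fitted qHTS curves give the values.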
# DT40 TDP1 no CPT: qHTS for Inhibitors of human tyrosyl-DNA phosphodiesterase 1 (TDP1): qHTS in cells in absence of CPT; Potency, µM (titrated, usually from 46.2 µM), without a hit: at the highest dose activity change, negative = growth inhibition, hits mostly inhibitors; DT40 Tdp1-/- hTDP1 cells, no CPT, ATP luminescence, 48 h; 420,000 tested, 15% active; note: nearly all actives have a fitted effect of over 55% in size
#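 Cells were dispensed at 400 per well, compounds added by pin tool, plates incubated ≥48 hr at 37 °C, then CellTiter-Glo added for 30 min at room temperature before luminescence reading. Line: DT40 Tdp1-/- complemented with hTDP1; camptothecin omitted.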
# * hit, by the source's call; i = inactive; ? = inconclusive; . = no result given; [ ] = dose if it differs, or a comment. This is a sample that favours compounds with a hit; in the whole collection about 19% have one here. Calls come from the whole dose curve; as a rule, active = well fitted curve in the direction sought with a large enough effect; inconclusive = small, poorly fitted or top-dose-only effect, or another doubt; inactive = no such curve, though single readings can be large; an effect the other way counts as inactive or inconclusive. Unless noted, % is set by controls: 0 for no effect and ±100 for the full control effect; potency is the fitted concentration of half-maximal effect.
SMILES,HT1080NT lethal,DT40 TDP1 CPT,KB-3-1 cytotox,HT1080 IDH1KD tx,KB-V1 cytotox,DT40 TDP1 no CPT
Cc1cc(C)nc(N(C#N)Cc2cccc(Cl)c2)n1,0%,-15%,i,-4%,i,-22%
Cc1cc(C(=O)CN2CCCC(C)C2)c(C)n1-c1ccc(F)cc1 (centres undefined),-6%,-22%,i,-1%,?,?
Cc1cc(C)cc(OC(C)C(=O)Nc2c(C(=O)c3ccccc3)oc3ccccc23)c1 (centres undefined),.,-1%,i,.,i,2%
Nc1cc(=O)[nH]n1C1CCCCC1,16%,16%,i,1%,i,-11%
CCOc1cccc(-c2cnc3cccnn23)c1,3%,?,i,-13%,i,10µM*
c1c2c(cc3sc(N4CCOCC4)nc13)OCCO2,-25%,?,?,?,21µM*,18µM*
CCC(OC(=O)C1=Cc2ccccc2OC1)C(=O)NCc1ccco1 (centres undefined),-5%,-28%,i,-5%,i,26µM*
CC(C)Oc1ccc(CN2CCC(n3nccc3NC(=O)CCc3ccccc3)CC2)cc1,-2%,?,i,-9%,i,?
O=C(Nc1ccc(F)cc1F)c1ccc(CN2CC(=O)N3CCCCC3C2=O)cc1 (centres undefined),.,?,i,.,i,-24%
CC1=C(c2ccc(C)c(C)c2)S(=O)(=O)N=C1N1CCC(C(=O)NCCc2ccco2)CC1,.,?,i,.,i,?
CCc1ccccc1N1C(=O)N(C)c2ccccc2S1(=O)=O,.,-21%,i,.,i,?
COc1cc(COc2ccc3c(C)c(Cc4ccccc4)c(=O)oc3c2C)cc(OC)c1OC,-1%,21µM*,i,?,i,18µM*
Cc1cc(-c2nnc(SCC(=O)Nc3ccc(C)c(C)c3)n2N)n[nH]1,2%,3%,i,10%,i,13%
COc1cc(Cl)ccc1OCc1cc(C(=O)N(C)Cc2cccc3cnccc23)no1,?,15µM*,?,?,?,12µM*
Cc1ccc2[nH]c(CSc3nnc(C)s3)cc(=O)c2c1,.,-2%,i,.,i,-19%
CSc1ncnc2c1ncn2CCCNCc1ccccc1,6%,15%,i,3%,?,-14%
Cc1c(/C=C(\C#N)C(=O)Nc2cccc(Cl)c2)c2ccccc2n1Cc1ccccc1,.,?,?,.,?,5.8µM*
CCOc1ccc(Br)cc1C(=O)Nc1ccc(C(=O)NCC(C)C)cc1,-8%,10µM*,?,-3%,?,?
CC(=O)Nc1ccc(-c2ccnc3c2CC(C)(C(=O)Nc2ccc(F)c(Cl)c2)O3)cc1 (centres undefined),?,?,i,?,?,23µM*
c1ccc(-c2nc(NCc3ccco3)c3ccccc3n2)nc1,-23%,2.6µM*,5.8µM*,?,?,2.6µM*
O=[N+]([O-])c1ccc(Cc2cncc(O)c2)cc1,8%,0%,i,5%,i,?
CN(C)c1ccc(Nc2ncnc3sc4c(c23)CCCC4)cc1,.,?,i,.,i,23µM*
Cc1cc(F)ccc1Nc1nc2ccc(Cl)cc2n2cnnc12,.,10%,.,.,.,-26%
CSc1ncccc1C(=O)N(C)CC(=O)Nc1ccc(Cl)c(C(F)(F)F)c1,0%,?,i,0%,?,?
Cc1ccc(Cn2c(CCNC(=O)c3cccc(C)c3)nc3ccccc32)cc1,.,18µM*,.,.,.,?
SMILES,HT1080NT lethal,DT40 TDP1 CPT,KB-3-1 cytotox,HT1080 IDH1KD tx,KB-V1 cytotox,DT40 TDP1 no CPT
COc1cccc(CNC(=O)CN(c2ccc(C(C)C)cc2)S(=O)(=O)c2c(C)n[nH]c2C)c1,.,16µM*,i,.,i,23µM*
COc1ccc(OC)c(NC(=O)C23CC4CC(C2)CC(n2cnc(Br)n2)(C4)C3)c1,-3%,11µM*,i,-16%,i,10µM*
c1ccc(N2CCN(c3nc(-c4ccccn4)nc4ccccc34)CC2)cc1,-14%,4.1µM*,?,-30%,?,4.6µM*
Cc1ccccc1C(=O)Nc1cccc(NC(=O)Cn2cnc3c(=O)n(C)c(=O)n(C)c32)c1,?,10µM*,i,11µM*,i,8.2µM*
CC1=NN(c2ccc(C(F)(F)F)cn2)C(=O)C1,-30%,23µM*,?,?,i,?
Cc1nn(C)c(C)c1CNC(=O)/C=C/c1ccccc1F,-1%,-21%,i,3%,18µM*,?
O=C(Cc1ccc(S(=O)(=O)N2CCOCC2)s1)N1CCN(S(=O)(=O)c2cccc(F)c2)CC1,0%,?,i,-4%,i,-10%
CC(=O)Nc1cc(-c2ccccc2)cn2c(-c3cccc(C(C)=O)c3)cnc12,-14%,15µM*,i,?,i,10µM*
CC(=O)N1CCOc2cc(S(=O)(=O)NCc3ccccc3Cl)c(Cl)cc21,.,?,i,.,i,-25%
O=[N+]([O-])c1ccccc1S(=O)(=O)N1CCCCC1,4%,-18%,i,8%,i,-9%
CC(Oc1ccc(Cl)cc1)C(=O)NCC1CCCO1 (centres undefined),-2%,8%,i,-5%,i,-2%
O=[N+]([O-])c1ccc(O)c2cccnc12,10%,-4%,i,0%,i,-11%
COc1ccc(CCn2cc3c(c2-c2ccccc2Br)c(=O)n(C)c(=O)n3C)cc1OC,.,21µM*,i,.,i,16µM*
